{"source": "paper PMC7862700", "about": "“An all-to-all approach to the identification of sequence-specific readers for epigenetic DNA modifications on cytosine”", "assay_in_all_cases": "DAPPL (digital affinity profiling via proximity ligation, sequencing); 10 mM Tris-HCl pH 7.5, 50 mM NaCl, 1 mM DTT, 4% glycerol, room temperature, 30 min; GST-TFs on glutathione beads, 16-mer random dsDNA library, 0.1% formaldehyde crosslink after washing; high values mean tight binding", "conditions_in_all_cases": "protein: recombinant; tags: N-terminal GST; dsDNA, one strand shown", "key": {"[1]": {"molecular_target": "T1, FLI1 (Homo sapiens, UniProt Q01543 1-452)", "T1 sequence": "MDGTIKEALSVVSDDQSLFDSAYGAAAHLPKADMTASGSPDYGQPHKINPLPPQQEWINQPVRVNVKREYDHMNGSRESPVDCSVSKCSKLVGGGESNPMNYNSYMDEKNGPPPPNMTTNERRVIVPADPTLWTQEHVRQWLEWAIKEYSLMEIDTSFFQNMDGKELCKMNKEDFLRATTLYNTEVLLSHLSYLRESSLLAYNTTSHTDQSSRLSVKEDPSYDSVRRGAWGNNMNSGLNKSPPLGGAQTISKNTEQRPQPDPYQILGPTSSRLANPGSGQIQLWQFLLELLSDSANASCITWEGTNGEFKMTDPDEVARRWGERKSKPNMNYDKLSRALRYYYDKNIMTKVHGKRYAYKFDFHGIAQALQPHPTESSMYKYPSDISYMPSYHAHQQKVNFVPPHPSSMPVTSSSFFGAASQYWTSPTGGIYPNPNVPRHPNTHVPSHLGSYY", "procedure,_shortened": "(§1)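 Binding signal is defined as a hexamer's read frequency for one factor over its frequency for the tag-only sample. To obtain reads, GST-fused human transcription factors were expressed in yeast, captured on glutathione beads, barcoded with DNA and pooled with that sample. Pools met 200 nmole of a 16-mer random double-stranded DNA library in Tris/NaCl/DTT/glycerol buffer for 30 min at room temperature before washing, 0.1% formaldehyde crosslinking, proximity ligation (BsaI/T4 ligase, 1 h, 37 °C), PCR and Illumina NextSeq500 sequencing.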"}, "[2]": {"molecular_target": "T2, GABPA (Homo sapiens, UniProt Q06546 1-454)", "T2 sequence": "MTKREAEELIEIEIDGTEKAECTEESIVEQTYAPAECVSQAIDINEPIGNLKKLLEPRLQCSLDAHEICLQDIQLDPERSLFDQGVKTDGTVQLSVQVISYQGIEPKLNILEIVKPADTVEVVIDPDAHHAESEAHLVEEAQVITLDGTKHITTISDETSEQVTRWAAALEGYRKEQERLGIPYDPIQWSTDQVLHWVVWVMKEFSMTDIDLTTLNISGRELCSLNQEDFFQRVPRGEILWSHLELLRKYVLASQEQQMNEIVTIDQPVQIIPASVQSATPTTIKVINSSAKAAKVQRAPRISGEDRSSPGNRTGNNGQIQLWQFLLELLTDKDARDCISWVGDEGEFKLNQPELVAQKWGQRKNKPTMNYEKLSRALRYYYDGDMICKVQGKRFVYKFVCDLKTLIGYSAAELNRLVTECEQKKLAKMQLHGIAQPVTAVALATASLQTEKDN", "procedure,_shortened": "as §1"}, "[3]": {"molecular_target": "T3, ERG (Homo sapiens, UniProt P11308 1-479)", "T3 sequence": "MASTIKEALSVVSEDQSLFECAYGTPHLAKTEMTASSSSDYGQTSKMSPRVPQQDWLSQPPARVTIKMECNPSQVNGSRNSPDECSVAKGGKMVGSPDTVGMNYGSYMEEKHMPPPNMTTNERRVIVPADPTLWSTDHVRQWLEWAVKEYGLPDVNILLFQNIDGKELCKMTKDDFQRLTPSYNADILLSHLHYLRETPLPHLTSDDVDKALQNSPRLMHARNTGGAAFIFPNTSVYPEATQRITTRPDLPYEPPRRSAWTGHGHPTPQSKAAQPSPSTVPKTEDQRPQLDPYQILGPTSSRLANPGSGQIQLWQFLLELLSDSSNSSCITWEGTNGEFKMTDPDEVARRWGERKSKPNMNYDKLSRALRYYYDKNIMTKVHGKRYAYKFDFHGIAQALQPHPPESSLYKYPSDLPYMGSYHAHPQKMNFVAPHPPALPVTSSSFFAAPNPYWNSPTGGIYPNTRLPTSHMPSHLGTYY", "procedure,_shortened": "as §1"}, "[4]": {"molecular_target": "T4, EHF (Homo sapiens, UniProt Q9NZC4 1-300)", "T4 sequence": "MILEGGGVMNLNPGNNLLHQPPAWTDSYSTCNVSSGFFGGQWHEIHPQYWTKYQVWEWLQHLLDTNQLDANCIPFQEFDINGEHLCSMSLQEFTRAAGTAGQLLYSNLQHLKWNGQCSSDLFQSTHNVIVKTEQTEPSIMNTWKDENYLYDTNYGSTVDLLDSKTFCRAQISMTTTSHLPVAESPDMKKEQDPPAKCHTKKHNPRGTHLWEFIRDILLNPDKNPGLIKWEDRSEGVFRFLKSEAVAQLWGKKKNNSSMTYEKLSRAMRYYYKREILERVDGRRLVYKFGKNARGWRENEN", "procedure,_shortened": "as §1"}, "[5]": {"molecular_target": "SPI1 (Homo sapiens, UniProt P17947 1-270)", "procedure,_shortened": "as §1"}, "[6]": {"molecular_target": "ETV5 (Homo sapiens, UniProt P41161 1-510)", "sequence (P41161 whole entry)": "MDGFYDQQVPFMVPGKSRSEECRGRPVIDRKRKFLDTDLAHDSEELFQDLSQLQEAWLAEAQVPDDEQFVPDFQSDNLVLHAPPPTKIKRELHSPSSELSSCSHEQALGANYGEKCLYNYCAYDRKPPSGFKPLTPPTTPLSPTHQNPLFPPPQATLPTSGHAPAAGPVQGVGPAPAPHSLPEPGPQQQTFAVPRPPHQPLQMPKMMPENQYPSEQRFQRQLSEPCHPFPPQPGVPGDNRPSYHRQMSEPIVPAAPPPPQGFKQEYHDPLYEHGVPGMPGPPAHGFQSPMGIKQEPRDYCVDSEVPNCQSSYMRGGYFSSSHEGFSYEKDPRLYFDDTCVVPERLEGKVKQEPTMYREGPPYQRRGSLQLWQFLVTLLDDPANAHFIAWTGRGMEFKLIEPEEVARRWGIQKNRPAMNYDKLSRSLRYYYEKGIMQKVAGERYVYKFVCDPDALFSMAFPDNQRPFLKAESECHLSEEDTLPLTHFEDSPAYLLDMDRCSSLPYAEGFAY", "procedure,_shortened": "as §1"}, "[7]": {"molecular_target": "T5, SPIC (Homo sapiens, UniProt Q8N5J4 1-248)", "T5 sequence": "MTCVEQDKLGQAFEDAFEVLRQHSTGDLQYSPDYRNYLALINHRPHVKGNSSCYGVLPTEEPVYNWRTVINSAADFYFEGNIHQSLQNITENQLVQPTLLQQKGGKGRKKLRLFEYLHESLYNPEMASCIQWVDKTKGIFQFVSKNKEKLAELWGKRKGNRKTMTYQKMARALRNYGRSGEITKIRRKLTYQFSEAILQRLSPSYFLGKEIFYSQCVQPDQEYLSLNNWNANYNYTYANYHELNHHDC", "procedure,_shortened": "as §1"}, "[8]": {"molecular_target": "T6, ERF (Homo sapiens, UniProt P50548 1-548)", "T6 sequence": "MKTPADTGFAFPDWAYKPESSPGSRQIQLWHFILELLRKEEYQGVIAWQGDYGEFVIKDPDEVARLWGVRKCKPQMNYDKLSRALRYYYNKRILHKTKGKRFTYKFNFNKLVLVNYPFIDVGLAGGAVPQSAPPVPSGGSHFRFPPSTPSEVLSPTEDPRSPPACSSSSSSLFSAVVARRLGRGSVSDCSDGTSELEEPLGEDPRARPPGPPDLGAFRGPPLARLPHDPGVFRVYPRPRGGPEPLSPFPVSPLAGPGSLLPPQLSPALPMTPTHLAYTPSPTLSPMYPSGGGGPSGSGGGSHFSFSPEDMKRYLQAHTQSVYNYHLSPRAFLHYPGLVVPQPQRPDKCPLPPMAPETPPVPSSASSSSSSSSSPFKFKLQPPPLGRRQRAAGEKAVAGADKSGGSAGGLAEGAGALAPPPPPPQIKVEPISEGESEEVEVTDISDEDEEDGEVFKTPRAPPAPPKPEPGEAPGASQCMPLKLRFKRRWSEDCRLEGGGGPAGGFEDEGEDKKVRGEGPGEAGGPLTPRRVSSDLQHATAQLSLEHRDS", "procedure,_shortened": "as §1"}, "[9]": {"molecular_target": "T7, ETV3L (Homo sapiens, UniProt Q6ZN32 1-361)", "T7 sequence": "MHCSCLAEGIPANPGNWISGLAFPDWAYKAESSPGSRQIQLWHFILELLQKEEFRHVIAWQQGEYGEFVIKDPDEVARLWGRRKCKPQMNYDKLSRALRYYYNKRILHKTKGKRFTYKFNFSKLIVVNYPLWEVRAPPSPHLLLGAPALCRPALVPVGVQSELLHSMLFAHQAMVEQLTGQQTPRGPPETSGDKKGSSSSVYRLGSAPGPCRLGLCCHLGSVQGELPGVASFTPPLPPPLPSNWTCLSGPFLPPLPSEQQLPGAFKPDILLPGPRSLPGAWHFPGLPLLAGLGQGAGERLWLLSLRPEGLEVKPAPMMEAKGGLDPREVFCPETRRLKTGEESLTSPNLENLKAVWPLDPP", "procedure,_shortened": "as §1"}, "[10]": {"molecular_target": "T8, ETS2 (Homo sapiens, UniProt P15036 1-469)", "T8 sequence": "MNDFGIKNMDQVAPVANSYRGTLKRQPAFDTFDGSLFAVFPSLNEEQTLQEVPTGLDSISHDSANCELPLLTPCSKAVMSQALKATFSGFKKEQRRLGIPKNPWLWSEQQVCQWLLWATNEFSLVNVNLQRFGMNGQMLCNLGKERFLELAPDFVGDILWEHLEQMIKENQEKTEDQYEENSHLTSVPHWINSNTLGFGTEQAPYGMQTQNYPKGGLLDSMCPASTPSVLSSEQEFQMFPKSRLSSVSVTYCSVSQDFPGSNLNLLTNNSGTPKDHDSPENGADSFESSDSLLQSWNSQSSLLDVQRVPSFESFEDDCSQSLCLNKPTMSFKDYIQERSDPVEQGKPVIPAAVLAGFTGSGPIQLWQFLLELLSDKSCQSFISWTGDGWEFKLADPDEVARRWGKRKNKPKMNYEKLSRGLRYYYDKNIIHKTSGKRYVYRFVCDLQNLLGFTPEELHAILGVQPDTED", "procedure,_shortened": "as §1"}, "[11]": {"molecular_target": "T9, SPDEF (Homo sapiens, UniProt O95238 1-335)", "T9 sequence": "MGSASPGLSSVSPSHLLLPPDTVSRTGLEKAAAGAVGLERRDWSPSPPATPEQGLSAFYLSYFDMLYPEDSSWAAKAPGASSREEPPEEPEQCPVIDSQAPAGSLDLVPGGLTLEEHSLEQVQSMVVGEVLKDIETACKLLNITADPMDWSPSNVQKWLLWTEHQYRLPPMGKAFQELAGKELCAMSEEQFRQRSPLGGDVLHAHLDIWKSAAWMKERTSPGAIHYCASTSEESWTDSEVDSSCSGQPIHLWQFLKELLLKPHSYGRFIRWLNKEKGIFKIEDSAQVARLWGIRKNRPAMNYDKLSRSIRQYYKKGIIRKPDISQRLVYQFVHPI", "procedure,_shortened": "as §1"}, "[12]": {"molecular_target": "ETV6 (Homo sapiens, UniProt P41212 1-452)", "sequence (P41212 whole entry)": "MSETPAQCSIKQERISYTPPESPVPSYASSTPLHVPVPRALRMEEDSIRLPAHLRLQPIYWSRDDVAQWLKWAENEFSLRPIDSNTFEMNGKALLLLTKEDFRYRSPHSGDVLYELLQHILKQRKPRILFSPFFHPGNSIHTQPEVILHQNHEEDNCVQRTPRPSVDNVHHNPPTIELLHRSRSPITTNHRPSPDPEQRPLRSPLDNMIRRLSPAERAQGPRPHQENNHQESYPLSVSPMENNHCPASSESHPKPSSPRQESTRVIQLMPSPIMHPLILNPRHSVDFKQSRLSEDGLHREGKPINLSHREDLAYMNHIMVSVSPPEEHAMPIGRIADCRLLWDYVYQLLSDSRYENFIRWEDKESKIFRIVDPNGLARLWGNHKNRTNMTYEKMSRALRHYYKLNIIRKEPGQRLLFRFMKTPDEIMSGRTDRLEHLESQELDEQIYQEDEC", "procedure,_shortened": "as §1"}}}
{"sequence": "GTAGTT", "values": [{"measurement": "binding signal", "setting": "[1]", "value": "1.1 fold enrichment (6-mer frequency, TF over GST control)"}, {"measurement": "binding signal", "setting": "[2]", "value": "1.05 fold enrichment (6-mer frequency, TF over GST control)"}, {"measurement": "binding signal", "setting": "[3]", "value": "1.01 fold enrichment (6-mer frequency, TF over GST control)"}, {"measurement": "binding signal", "setting": "[4]", "value": "1.07 fold enrichment (6-mer frequency, TF over GST control)"}, {"measurement": "binding signal", "setting": "[5]", "value": "1.01 fold enrichment (6-mer frequency, TF over GST control)"}, {"measurement": "binding signal", "setting": "[6]", "value": "1.04 fold enrichment (6-mer frequency, TF over GST control)"}, {"measurement": "binding signal", "setting": "[7]", "value": "1.05 fold enrichment (6-mer frequency, TF over GST control)"}, {"measurement": "binding signal", "setting": "[8]", "value": "1.07 fold enrichment (6-mer frequency, TF over GST control)"}, {"measurement": "binding signal", "setting": "[9]", "value": "1.01 fold enrichment (6-mer frequency, TF over GST control)"}, {"measurement": "binding signal", "setting": "[10]", "value": "1.02 fold enrichment (6-mer frequency, TF over GST control)"}, {"measurement": "binding signal", "setting": "[11]", "value": "1.05 fold enrichment (6-mer frequency, TF over GST control)"}, {"measurement": "binding signal", "setting": "[12]", "value": "1.08 fold enrichment (6-mer frequency, TF over GST control)"}]}
